G9a inh – inhibitors of human histone lysine methyltransferase G9a; Q96KQ7; G9a H3K9 monomethylation, AlphaScreen, 2 h; Potency, µM (series often up to 102 µM), usual class: inhibitors; 350,000 tested, 8.8% active; AID 504332; further: nearly all actives have a fitted effect of over 75% in size
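Readings reflect AlphaScreen signal from monomethyl-H3K9 antibody detection. HMT at 20 nM; substrate b-H3K9 500 nM; cofactor SAM 20 uM; 2 h RT reaction; compounds tested as titrations in qHTS with 15 min preincubation.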
Sfp inh – blocks B. subtilis Sfp PPTase activity | Biochemical Sfp PPTase activity, qHTS | AID 1490 | Q9F4F7 | Potency, µM, hits mostly inhibitors | 310,000 tested, 3.5% active;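 further: the enzyme is Sfp with the accession as filed and its product quenches rhodamine fluorescence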
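Reaction rates are the 30-min fluorescence difference (ex 525, em 598 nm) in wells containing 15 nM Sfp, 5 uM rhodamine-CoA and 12.5 uM BHQ-2-YbbR at pH 7.6 with 10 mM MgCl2.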
HP1b binding inh – blocks HP1-beta chromodomain binding to methylated histone tails. AlphaScreen HP1-beta / biotin-H3K9me3 peptide binding. P83916. 390,000 tested, 0.56% active. Potency, µM (highest dose often 114 µM), usual class: inhibitors. AID 540317; further: nearly all actives have a fitted effect of over 70% in size
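AlphaScreen: HP1-beta (50 nM) preformed 30 min with biotin-H3(1-18)K9me3 peptide (50 nM) in PBS pH 7.4, 0.01% Tween-20. Compound added for 30 min at RT, then streptavidin donor/nickel chelate acceptor beads (10 ug/mL) for 30 min.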
PLK1 PBD block – PLK1 (human) polo-box domain binding inhibition; P53350; Plk1 PBD binding of FITC phosphopeptide, fluorescence polarization; Potency, µM, most hits filed as inhibitors; 360,000 tested, 2.8% active; further: series mostly up to about 57 µM; nearly all actives have a fitted effect of over 65% in size
Target sequence (P53350 whole entry, looked up, the tested form may be a part): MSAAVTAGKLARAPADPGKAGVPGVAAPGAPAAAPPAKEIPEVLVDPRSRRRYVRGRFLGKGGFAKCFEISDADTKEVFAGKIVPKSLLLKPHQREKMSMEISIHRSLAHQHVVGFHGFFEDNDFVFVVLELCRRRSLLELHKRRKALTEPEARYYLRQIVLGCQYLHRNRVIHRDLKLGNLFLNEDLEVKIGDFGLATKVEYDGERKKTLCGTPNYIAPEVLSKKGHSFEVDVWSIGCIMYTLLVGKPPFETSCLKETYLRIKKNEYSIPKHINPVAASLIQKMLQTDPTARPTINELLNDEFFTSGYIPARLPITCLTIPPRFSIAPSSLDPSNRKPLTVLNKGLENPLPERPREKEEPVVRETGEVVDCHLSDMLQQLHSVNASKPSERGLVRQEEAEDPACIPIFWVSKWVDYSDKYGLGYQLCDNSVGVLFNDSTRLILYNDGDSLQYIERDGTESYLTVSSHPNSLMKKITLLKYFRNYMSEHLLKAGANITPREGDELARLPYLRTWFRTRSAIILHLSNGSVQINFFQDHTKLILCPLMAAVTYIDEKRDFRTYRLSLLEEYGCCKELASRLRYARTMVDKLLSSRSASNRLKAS
BAZ2B block – blocks human BAZ2B | Q9UIF8 | AlphaScreen BAZ2B-H3K14Ac peptide displacement | Potency, µM (titrated, usually from 114 µM), usual class: inhibitors | 360,000 tested, 4.4% active; further: nearly all actives have a fitted effect of over 60% in size
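Complex of BAZ2B and biotin-H3K14Ac (50 nM apiece) forms over 30 min at RT, then faces library compounds up to 110 uM for another 30 min; AlphaScreen beads added, 20 min dark incubation, luminescence read.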
JMJD2A Tudor – blocks the human JMJD2A Tudor domain; O75164; AlphaScreen JMJD2A-Tudor / H3K4me3 peptide binding; Potency, µM (top dose mostly 114 µM), hits mostly inhibitors; 390,000 tested, 4.4% active; AID 504339; further: nearly all actives have a fitted effect of over 50% in size
Numbers stand for hits; 0 = inactive; ? = inconclusive; - = no result shown; [ ] = another dose, or the depositor's remark. Hits are enriched below; roughly 12% of the tested compounds scored in any of these assays. The call rests on the fitted dose curve; in most records, active means well fitted curve in the direction sought with a large enough effect; inconclusive means small, poorly fitted or top-dose-only effect, or another doubt; inactive means no such curve, though single readings can be large; an effect the other way counts as inactive or inconclusive.

SMILES | G9a inh | Sfp inh | HP1b binding inh | PLK1 PBD block | BAZ2B block | JMJD2A Tudor
CCN(CC)S(=O)(=O)c1ccc(N2CCOCC2)c(NC(=O)CNCCc2ccccc2)c1 | 11.2µM | 0 | 0 | 0 | 50.1µM | 39.8µM
CCCCn1cc(S(=O)(=O)c2cccc(C)c2)c(=O)c2cc(F)c(N3CCOCC3)cc21 | 0 | - | 0 | - | 0 | 0
C(=N\N1CCN(Cc2ccccc2)CC1)/c1cccnc1 | ? | 0 | 0 | 0 | 0 | 0
CC1(C)CC(=O)C(C2C3=C(CC(C)(C)CC3=O)Oc3c(Br)cc(Br)cc32)=C(O)C1 (stereo not given) | - | 0 | 0 | 0 | 0 | 0
COc1ccc(C(=O)CC(=O)c2ccc(OC)cc2)cc1 | 0 | 0 | 0 | 0 | 0 | 0
COc1ccc(N2CCN(CCCNC(=O)C(=O)c3c(C)n(C)c4ccccc34)CC2)cc1 | 40µM | 0 | 0 | 0 | 35µM | ?
CN1CCc2ccc3c4c2[C@]1(C)Cc1cccc(c1-4)OCO3 | - | ? | - | - | - | 0
Cc1sc2nc(CC(=O)N3CCCC3)[nH]c(=O)c2c1C | 28.2µM | ? | 0 | ? | 0 | 0
Cc1ccc(-n2c(=O)c3sc4ccccc4c3n(CC(=O)NC3CCCC3)c2=O)cc1C | 0 | - | 0 | - | 0 | 0
CCOC(=O)c1cnc2c(ccc3ccccc32)c1Nc1cccc(Cl)c1 | 0 | - | 0 | - | 0 | 0
CCN(C(=O)COC(=O)c1ccccc1Cc1ccccc1)c1c(N)n(Cc2ccccc2)c(=O)[nH]c1=O | - | - | 0 | 0 | - | 0
CC(C)S(=O)(=O)C1=NSC2=NC(=O)/C(=C\c3ccc(-c4cccc(C(=O)O)c4)o3)C(=N)N21 | 40µM | 14µM | 0 | 0 | 79µM | ?
C/C(=N/NC(=O)c1ccccc1)C1=C(O)CC(C)(C)CC1=O | - | 0 | 0 | 0 | 0 | 0
Cc1cccc(-c2nc3ccccc3c3nncn23)c1 | 0 | 0 | 0 | 0 | 0 | 0
Cc1ccc(C)c(NS(=O)(=O)c2ccc3[nH]c(=O)oc3c2)c1 | 45µM | 0 | 0 | 0 | 79µM | 0
COc1ccc(Cl)cc1NC(=S)NNC(=O)CC(C)C | 0[12.7 µM] | 0 | 0 | 0 | 0 | 0
Cc1cc(C)c(C#N)c(SCc2nnc(-c3ccccc3)o2)n1 | 0 | 0 | 0 | 0 | 0 | 0
O=C(/C=C/c1ccccc1)NC(NC(=S)Nc1ccc(Cl)cc1)C(Cl)(Cl)Cl (stereo not given) | 0 | 0 | 0 | 27µM | 0 | 0
COCCNC(=O)C(=O)NNS(=O)(=O)c1ccc2ccccc2c1 | 40µM | 0 | 0 | 19µM | 0 | ?
COc1ccccc1N1CCN(c2csc3ccc(Cl)cc3c2=O)CC1 | 0 | - | 0 | - | 0 | 0
CC1(C)CC(=O)c2cc(C(=O)NC3CCSC3=O)c(=O)n(-c3ccccc3)c2C1 (stereo not given) | ? | 0 | 0 | 0 | 0 | 0
Cc1ccc(S(=O)(=O)NC(C(=O)Oc2ccc3c(C(F)(F)F)cc(=O)oc3c2)c2ccccc2)cc1 (stereo not given) | 7.08µM | 0 | 0 | 0 | 0 | 0
COc1ccc(N2CSC3=C(C#N)C(c4cc(OC)ccc4OC)CC(=O)N3C2)c(OC)c1 (stereo not given) | 2.2µM | 3.2µM | 16µM | 3.8µM | 45µM | 22µM
C=CCOc1ccc(CNn2cn[nH]c2=S)cc1OCC | 0[0.501 µM] | ? | 0 | 0 | 0 | 8.9µM
Cc1ccc(Cn2c(CN3CCC(C(=O)NCCc4ccccc4)CC3)cc3ccccc32)cc1 | 8.9µM | - | ? | - | 18µM | 40µM
SMILES | G9a inh | Sfp inh | HP1b binding inh | PLK1 PBD block | BAZ2B block | JMJD2A Tudor
C=CCn1c(=S)[nH]c2cc(C(=O)Nc3ccc(F)cc3)ccc2c1=O | 0 | 0 | 0 | 0 | 0 | 0
Cc1ccc(N2C(=O)CCC2=O)c(C)c1 | - | - | 0 | 0 | - | 0
COc1cccc(-n2c(-c3cccc(F)c3)nc3c(cnn3-c3ccc(C)cc3)c2=O)c1 | 0 | - | 0 | - | - | 0
Cc1ccc(Cc2ccc(C(=O)NNC(N)=S)o2)cc1 | 56µM | 0 | 0 | 27µM | 0 | 0
CC[C@]12c3[nH]c4cc(CCC(=O)N(C)C)ccc4c3CCN1C(=O)[C@@H](CC(=O)NCc1cccc(C(F)(F)F)c1)C[C@@H]2C(=O)N1CCN(C(=O)C2CC2)CC1 | - | - | 0 | 0 | - | 0
Oc1ccccc1/C=N/NC(=S)NC1CC2C=CC1C2 (stereo not given) | ? | 0 | 0 | 0 | 28.2µM | 44.7µM
COc1cc(C(=O)NCc2ccco2)cc(OC)c1OC | 0[12.7 µM] | 0 | 0 | 0 | 0 | 0
CC(C)CN1CCNC(=O)C1CC(=O)NCCCN1CCCc2ccccc21 (stereo not given) | 0[12.7 µM] | 0 | 0 | 0 | 79µM | 0
